# Laboratory results taken from PMC4336329 (PLoS ONE, 2015).
# Among all 310,000 compounds or so, about 14,000 (4.5%) showed an effect of 50% or more. Effects have a minus sign here. The sample as a whole holds a higher share of strong results than the screen did.
# Target: human ether-à-go-go-related gene (hERG) potassium channel (human, UniProt Q12809)
# Assay: primary screen, population patch clamp on CHO cells stably expressing hERG; higher = less effect of the substance
# 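Further: peak tail current of the secondary pulse compared with the same well before compound.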
# Sequence of human ether-à-go-go-related gene (hERG) potassium channel (Q12809 whole entry, looked up): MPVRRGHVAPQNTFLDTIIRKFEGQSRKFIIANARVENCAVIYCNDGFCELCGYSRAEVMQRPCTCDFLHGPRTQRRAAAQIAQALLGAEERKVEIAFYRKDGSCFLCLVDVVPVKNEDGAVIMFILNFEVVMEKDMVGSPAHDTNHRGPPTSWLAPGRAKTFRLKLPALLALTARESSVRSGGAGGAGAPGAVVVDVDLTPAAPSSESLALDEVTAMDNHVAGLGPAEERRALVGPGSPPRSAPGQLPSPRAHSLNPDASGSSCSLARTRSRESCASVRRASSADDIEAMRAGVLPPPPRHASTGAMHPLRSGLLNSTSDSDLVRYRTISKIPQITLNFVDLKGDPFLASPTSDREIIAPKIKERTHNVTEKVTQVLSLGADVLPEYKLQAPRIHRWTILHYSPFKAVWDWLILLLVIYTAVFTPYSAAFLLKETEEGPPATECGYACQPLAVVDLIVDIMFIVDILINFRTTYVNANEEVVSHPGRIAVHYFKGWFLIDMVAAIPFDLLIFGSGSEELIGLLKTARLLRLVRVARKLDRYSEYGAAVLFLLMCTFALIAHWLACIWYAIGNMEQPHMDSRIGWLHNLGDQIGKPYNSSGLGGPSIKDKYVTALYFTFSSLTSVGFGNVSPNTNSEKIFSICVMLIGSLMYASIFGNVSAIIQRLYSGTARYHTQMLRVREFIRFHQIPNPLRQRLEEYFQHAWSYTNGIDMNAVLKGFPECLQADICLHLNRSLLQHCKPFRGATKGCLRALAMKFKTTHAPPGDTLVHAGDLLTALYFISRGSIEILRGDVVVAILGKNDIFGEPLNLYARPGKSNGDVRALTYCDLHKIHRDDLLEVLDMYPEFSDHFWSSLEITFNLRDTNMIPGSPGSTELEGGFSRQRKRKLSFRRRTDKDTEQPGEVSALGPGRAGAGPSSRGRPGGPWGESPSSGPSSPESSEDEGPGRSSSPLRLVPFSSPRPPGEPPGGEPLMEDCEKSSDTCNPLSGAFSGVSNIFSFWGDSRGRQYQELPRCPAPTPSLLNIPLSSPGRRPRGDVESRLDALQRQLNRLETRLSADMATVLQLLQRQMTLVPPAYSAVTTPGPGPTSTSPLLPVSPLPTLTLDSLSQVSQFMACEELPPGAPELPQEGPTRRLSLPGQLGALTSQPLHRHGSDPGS
row,Compound,"hERG current change (%, negative = inhibition) at 10uM [%]"
1,CCCCCn1c(=O)[nH]c2cc(C(=O)NCCCN3CCCCC3)ccc2c1=O,-33.5
2,COc1ccccc1P(=O)(c1ccccc1)c1ccccc1,15.1
3,Cc1ccc(NC(=O)c2cc(S(=O)(=O)N3CCOCC3)cn2C)cc1Cl,11.2
4,Cc1cc(C)n(CC(O)Cn2c3ccc(Br)cc3c3cc(Br)ccc32)c(=O)n1 (centres unmarked),19.5
5,COc1ccc(C)cc1Nc1n[n+](-c2ccccc2)c(-c2cc([N+](=O)[O-])cc(OC)c2O)s1.[Cl-],6.15
6,O=C(Nc1cccnc1Oc1ccc(Cl)cc1)c1cccc2ccccc12,3.61
7,Cc1ccc(C(=O)c2ccccc2C(=O)O)s1,-1.28
8,CCOC(=O)C(CCCOc1cccc(OC)c1)C(=O)OCC,-14.9
9,Cc1ccc(-n2nc3c(=O)n(C(C)C(=O)NCCCc4ccccc4)nc(C)c3c2C)cc1 (centres unmarked),-55.2
10,COc1cccc(-c2nc(CS(=O)CC(=O)NCc3ccccc3)c(C)o2)c1 (centres unmarked),-6.07
11,Cc1ccc2c(c1)C1CN(C)CCC1N2C(=S)Nc1ccc(OC(F)F)cc1 (centres unmarked),-55.1
12,CCn1cnc2sc(C(=O)N(Cc3ccc(N(C)C)cc3)Cc3ccco3)c(C)c2c1=O,-22.2
13,CN(C)c1ccc(/C=N/NC(=O)c2ccc(-n3cnnn3)cc2)cc1,10.8
14,COc1ccccc1NS(=O)(=O)c1ccc(N/N=C(\C)C(C)C)c([N+](=O)[O-])c1,9.29
15,CCOc1ccc(CN2CCN(Cc3c[nH]c4ccccc34)CC2)cc1.O=C(O)C(=O)O,-84.4
16,CN(C)c1ccc(/C=C2\NC(=S)N(Cc3ccccc3)C2=O)cc1,-0.668
17,CCCNC(=S)N1CCN(c2nc(-c3ccc(C)cc3)cs2)CC1,5.6
18,Cc1ccc(NC(=O)C2CCN(S(=O)(=O)c3ccc4c(c3)CCCC(=O)N4)CC2)c(Br)c1,-5.9
19,C=CCN1C=C2C(=O)C(C)(OC(=O)CCc3ccccc3)C(=O)C=C2C=C1c1ccc(C#N)cc1 (centres unmarked),-28.8
20,Cc1nc(NC2CCCCC2)c2nnn(Cc3ccccc3Cl)c2n1,8.09
21,CCOc1ccccc1N(C(=O)c1snc(C(N)=O)c1N)C(C(=O)NCCC(C)C)c1ccco1 (centres unmarked),-22.2

row,Compound,"hERG current change (%, negative = inhibition) at 10uM [%]"
1,CC(C)(C)SCCNC(=O)CSCc1ccc([N+](=O)[O-])cc1,-63.1
2,CC12CN3CC(C)(CN(C1)C31CCOCC1)C2=O,11.4
3,COc1cccc(N2CCN(C(=O)c3cn(Cc4ccccc4)nc3-c3cccnc3)CC2)c1,-12.9
4,CCOc1ccc(S(=O)(=O)N2CCN(C(=O)c3ccc(-n4cncn4)c([N+](=O)[O-])c3)CC2)cc1,-71.5
5,CCN1C(=O)N[C@H](c2ccccc2)C(C(C)=O)=C1C,8.38
6,COc1ccc(NC(=S)N2CCCC(c3nc4ccc(C)cc4[nH]3)C2)cc1 (centres unmarked),-10.5
7,CCOc1[nH]n(-c2ccccc2)c(=O)c1C=NCc1ccncc1,-50
8,CC(C)Oc1cccc(C(=O)NC(=S)Nc2cccc(NC(=O)c3ccccc3Cl)c2)c1,-11.9
9,CCN(CC)CCn1c(NC(=O)c2ccc(C)cc2)nc2ccccc21,-63.2
10,COc1ccc(N2CCN(C3CCCN(Cc4cccc(OC)c4)C3)CC2)cc1 (centres unmarked),-64.4
11,CCCCC(=O)Nc1ccc2c(c1)nc(CCNC(=O)c1ccco1)n2C,-11.1
12,O=C(COC(=O)c1cc([N+](=O)[O-])ccc1N1CCOCC1)NCc1ccc(Cl)cc1Cl,-63
13,CCN(CC)CCCN(Cc1cc2cc3c(cc2[nH]c1=O)OCO3)C(=S)NCc1ccco1,-38.2
14,Cc1sc2nc(CSc3ccccc3)nc(N3CCN(C)CC3)c2c1C,-58.5
15,C=CCn1c(SCC(=O)N2CCN(c3ccccc3)CC2)nc2c([nH]c3ccccc32)c1=O,13.3
16,Cc1nc2ccccc2nc1CN1CCN(Cc2ccc(F)c(F)c2)C(CCO)C1 (centres unmarked),-40.4
17,COc1ccc(CN2C3CCCC2CC(NC(=O)Nc2ccccc2)C3)cc1 (centres unmarked),-74.1
18,COc1ccc(NC(=O)CSCC(=O)Nc2ccccc2N2CCCC2)cc1,-7.76
19,CC(C)CC1NC(=O)N(Cc2nc3ccccc3s2)C1=O (centres unmarked),-32.5
20,Cc1nc2c3cc(F)ccc3n(Cc3ccccc3F)c2s1,-5.77
21,CN(C)CCN(C(=O)c1ccccc1Cl)c1nc2c(Cl)cccc2s1.Cl,-34.1

row,Compound,"hERG current change (%, negative = inhibition) at 10uM [%]"
1,O=C(O)/C=C/c1ccc([N+](=O)[O-])o1,22.2
2,COCCn1c(SCC(=O)NC2CCCC2)nc2cccnc21,17.1
3,O=[N+]([O-])c1ccc(C2(O)CN(c3ccccc3)C3=[N+]2CCS3)cc1.[Br-] (centres unmarked),-60.8
4,C=CCN1C(=O)NC(=O)/C(=C/c2ccc(OC)c(COc3ccc(NC(C)=O)cc3)c2)C1=O,8.75
5,Cc1ccn2c(=O)nc(SCC(=O)N3N=C(c4cccs4)CC3c3ccc(F)cc3)nc2c1 (centres unmarked),-65
6,CCCOc1cccc(NC(=O)c2c(-c3ccccc3)noc2C)c1,-8.81
7,COc1ccc(C2=NOC(Cn3nc(C(=O)NCc4ccc(C)cc4)cc3-c3ccccc3)C2)cc1 (centres unmarked),2.68
8,O=C(CSc1nc2ccsc2c(=O)n1Cc1ccccc1)NCC1CCCO1 (centres unmarked),-25.7
9,Cc1ccc(C(=O)NC(C(=O)NC2CCCC2)c2ccccc2)cc1 (centres unmarked),15
10,Cn1c(N)c(C(=O)COC(=O)CCCOc2ccc(Cl)cc2Cl)c(=O)n(C)c1=O,-12.2
11,CCOC(=O)CSc1ccc(C(=O)Nc2ccc(Cl)cc2)cn1,21.8
12,Nc1nc(-c2ccc(Cl)cc2)nn1C(=O)c1ccco1,23.3
13,Cc1ccc(-c2cn3nc(C)c(C)nc3n2)cc1,-6.47
14,CCN1CCN(Cc2cc(Br)cc(Br)c2O)CC1,-50.6
15,COc1ccc(-n2ncc3c2CC(C)(C)CC3NC(=O)Cc2nonc2C)cc1 (centres unmarked),3.4
16,O=c1c(C(c2nnnn2C2CCCCC2)N2CCCCC2)coc2ccc(Cl)cc12 (centres unmarked),0.931
17,CCOc1ccc(/C=N/OCC(=O)NCc2cccs2)cc1,-11.6
18,CC1CCN(C(=O)COC(=O)c2ccc(=O)n(Cc3ccccc3)n2)CC1,-0.635
19,CN(C)c1nc(NCc2ccccc2)nc(SCC(N)=O)n1,7.76
20,COC(=O)c1ccc(OCCn2cnc3ccccc3c2=O)cc1,-11.2
21,N/C(=N\[N+](=O)[O-])N1CCN(C(=O)OC2CCCC2)CC1,19.4

row,Compound,"hERG current change (%, negative = inhibition) at 10uM [%]"
1,O=C(O)CCCCCNC(=O)c1ccccc1,8.89
2,CN(c1ccc(C(=O)N2CCOCC2)cc1[N+](=O)[O-])C1CCCCC1,-23.1
3,Cc1cc(=O)oc2cc(OCC(=O)Nc3ccc(CN4CCOCC4)cc3)ccc12,3.15
4,O=S(=O)(c1ccc2ccccc2c1)N1CCN=C1SCc1cccnc1,-43.9
5,c1ccc2c(c1)CC1(CCCC1)n1nnnc1-2,-19.4
6,O=[N+]([O-])c1cc(C(F)(F)F)ccc1NCCOc1ccccc1,-3.64
7,Cc1cc(CNC(=O)c2cccc([N+](=O)[O-])c2C)c2ccccc2n1,-53
8,O=C(Nc1ccc(Cl)cc1)c1ccc(-n2cccn2)c([N+](=O)[O-])c1,4.78
9,Cc1ccc(/C=N/NC(=S)NCCc2ccccc2)s1,27.9
10,CC1(C)C2CCC(C2)C1(C)NC(=O)CN1CCCC1.Cl (centres unmarked),-0.213
11,CCOC(=O)N1CCN(c2c(NCCCOC(C)C)c(=O)c2=O)CC1,-19.7
12,CCO[C@@H]1OC(C(=O)NCc2ccccc2)=C[C@H](c2coc3ccccc3c2=O)[C@H]1CCCO,-47.5
13,CCOc1ccc(-c2nc(N)ncc2Oc2ccc(OC)cc2)c(O)c1,-2.1
14,CN1CCc2c(sc3c2c(=O)n(-c2ccccc2)c2nnc(SCc4ccc(Cl)cc4)n32)C1,-2.08
15,CC1(C)c2[nH]c3ccccc3c2C[C@@H]2C(=O)N(Cc3ccccc3Cl)C(=O)N21,15.4
16,O=C(CN1CCC(c2nc3ccccc3[nH]2)CC1)Nc1ccc2c(c1)OCO2,-53.1
17,COc1ccc(OC(C)C(=O)Nc2ccc([N+](=O)[O-])cc2)cc1 (centres unmarked),3.6
18,Cc1cccc(C)c1NC(=O)/C(C#N)=C/c1ccsc1,-13.2
19,COc1ccc(-c2[nH]ncc2/C=N/NC(=O)c2ccncc2)c(OC)c1,13.8
20,Cc1ccc(NC(=O)CCN2CCc3ccccc3C2)cc1.Cl,-60.8
